PubChem BioAssay (NCATS)
Results filed as inconclusive are left out. Where a call stands in place of a potency, no number is given. Active and inactive are the calls of the source. The call rests on the fitted dose curve; in most records, active means well fitted inhibition curve with a large enough effect; inconclusive means small, poorly fitted or top-dose-only effect; inactive means flat fitted curve, though single readings scatter.

test: Cytometry Cell-Based qHTS for Inhibitors of the mTORC1 Signaling Pathway in MEF cells (AID 2668); conditions: mTORC1 pathway readout; series mostly up to 38.3 µM
Text: NIH Molecular Libraries Probe Production Centers Network [MLPCN]
NIH Chemical Genomics Center [NCGC]
Assay Submitter (PI): Blenis, John; Hoffman, Greg; Harvard University
NCGC Assay Overview: The mammalian target of rapamycin (mTOR) is an intracellular serine/threonine kinase Aberrant regulation of mTOR signaling plays a causative role in a number of human diseases, including cancer, benign tumors such as lymphangioleiomyomatosis (LAM) and Tuberous Sclerosis Complex (TSC), and metabolic diseases such as diabetes and obesity. This project aims to identify inhibitors of ribosomal protein S6 (rpS6) phosphorylation. The phosphorylation of rpS6 is a key event downstream of mTOR activation. The assay uses a phospho-specific antibody of phospho-rpS6 to detect inhibitors of mTOR activation. Mutations in the Tsc1 and Tsc2 genes are the underlying genetic lesions responsible for TSC, causing constitutive activation of the mTORC1 pathway and leading to profound effects on cell metabolism. Aberrant metabolism in cancer has recently received significant attention as a target to develop therapeutic agents in the treatment of cancer.1 As Tsc2-/- cells have lost the ability to respond to energy and growth factor deprivation, these cells are unable to properly down regulate cellular biosynthetic processes in response to metabolic stress, and are thus extremely sensitive to glucose deprivation-induced death.2 A central goal of this project is to explore the unique cell survival and metabolic properties of cells with Tsc1 or Tsc2 by screening for compounds that selectively target the Tsc2-/- MEFs by screening both Tsc2-/- and WT MEF cell lines. We hope to better understand these aspects of TSC physiology in order to exploit them for therapeutic benefit.
NCGC Acumen Assay Protocol:
For quantitative high throughput analysis of mTORC1 signaling, we developed a cell-based assay for immuno-fluorescence based detection of rpS6 phosphorylation on the Acumen Explorer that will be used a platform for the primary small molecule screen. Mouse embryonic fibroblasts (MEFs) are cultured in 1536-well plates using DMEM + 10% FBS. Twenty-four hrs after plating, test compounds (solubilized in DMSO) are delivered and incubated with the cells for 24 hrs at 37 degree Celsius. Following the incubation, media with compound is aspirated and the cells are fixed in 4% paraformaldehyde (PFA) containing PBS + 0.2% TX-100. Next, PFA is aspirated, cells are washed two times with PBS plus 0.2% TX-100 and the cells are blocked for 1 hr at room temperature (blocking buffer: LiCOR Blocking Buffer plus 0.2% TX-100). This is followed by aspiration and staining with Alexa-488 conjugated-phospho-rpS6 Ser235/236 antibody for 2 hours at room temperature (Cell Signaling Technology # 4803, 1:50 dilution in blocking buffer). Cells are washed two times with PBS plus 0.2% TX-100, and stained with 10 uM propidium iodide (PI) for 20-25 minutes for cell number measurement (1:500 dilution of Hoescht staining is also added for IN Cell imaging). The plates are scanned on the Acumen Explorer laser scanning instrument (TTP Labtech) using the 488nm laser for simultaneous excitation of the Alexa-488 and PI. The fluorescence emission from the Alexa-488 conjugated rpS6 phospho-235/236 antibody staining is selected using a […] band pass filter. Fluorescence emission from the PI stain is selected using a 575-640 nm band pass filter. The normalized phospho-S6 staining is calculated as the ratio of the integrated Alexa 488 intensity divided by the integrated PI intensity for the single concentration rapamycin control (7.5 nM) and DMSO columns. […] Inhibition of the pathway is defined based on the normalized phospho-S6 intensity in rapamycin treated cells. […]
Potency means the concentration at half of the fitted maximal effect.

Structure (SMILES) | Potency
C[N+](C)(C)CC#CCN1CCCC1=O | inactive
N[C@@H](CCl)C(=O)O | inactive
C[C@@H]1O[C@@H](O[C@H]2C[C@@H](O)[C@]3(CO)[C@@H]4C(CC[C@]3(O)C2)[C@@]2(O)CC[C@H]([C@@H]3COC(=O)C3)[C@@]2(C)C[C@H]4O)[C@H](O)[C@H](O)[C@H]1O (stereo not given in full) | inactive
NCC(CP(=O)(O)O)c1ccc(Cl)cc1 (stereo not given) | inactive
Clc1ccc(N2CC3CCC(C2)N3)nn1 | inactive
CC(C)[C@@]1(NC(=O)[C@@H]2C[C@@H]3c4cccc5[nH]cc(c45)C[C@H]3N(C)C2)O[C@@]2(O)[C@@H]3CCCN3C(=O)[C@H](Cc3ccccc3)N2C1=O | inactive
C[Se]C[C@H](N)C(=O)O | inactive
CCN1C[C@@]2(COC)C3[C@@H](OC)C4[C@@H]1C3([C@@H]1C[C@]3(O)[C@H](OC(=O)c5ccccc5)[C@@H]1[C@]4(OC(C)=O)[C@@H](O)[C@@H]3OC)[C@H](OC)C[C@H]2O | inactive
COc1ccc2c(c1)[C@@]13CCCC[C@H]1[C@@H](C2)NCC3 | inactive
C[C@H](Cc1ccc2c(c1)OC(C(=O)O)(C(=O)O)O2)NC[C@H](O)c1cccc(Cl)c1 | inactive
COc1ccc2[nH]cc(CCN)c2c1 | inactive
CCCN(CCC)CCc1ccc(O)c(O)c1 | inactive
COC(=O)N1CCN(C(=O)Cc2ccc(Cl)c(Cl)c2)C(CN2CCCC2)C1 (stereo not given) | inactive
Cc1cc([C@@H]2CCCN2C)on1 | inactive
C[N+]1(C)CCN(c2ccccc2)CC1 | inactive
CC(C)NP(=O)(NC(C)C)OP(=O)(NC(C)C)NC(C)C | inactive
CP(=O)(O)C1=CCNCC1 | inactive
NC(N)=Nc1ccc2[nH]c3c(c2c1)C[C@@]1(O)[C@H]2Cc4ccc(O)c5c4[C@@]1(CCN2CC1CC1)[C@H]3O5 | inactive
CCCn1c(=O)c2[nH]c(C3CCCC3)nc2n(CCCOC(=O)c2ccc(S(=O)(=O)F)cc2)c1=O | inactive
NC(C(=O)O)c1cc(=O)[nH]o1 (stereo not given) | inactive

Structure (SMILES) | Potency
O=S1(=O)N(CCN2CC=C(c3c[nH]c4cc(F)ccc34)CC2)c2cccc3c2N1CCC3 | inactive
COc1cc(CC(C)N)c(OC)cc1I (stereo not given) | inactive
COc1ccc(CNC(=O)/C=C/c2ccc3[nH]cc(CCN(C)C)c3c2)cc1 | inactive
CCCN(CCC)C1CCc2cccc(O)c2C1 (stereo not given) | inactive
OCc1cnc[nH]1 | inactive
CCCN1CC[C@@H]2c3cc(O)ccc3CC[C@@H]21 | inactive
NC(Cc1cc(O)c(O)cc1O)C(=O)O (stereo not given) | inactive
COc1ccc2c(c1O)-c1cccc3c1[C@@H](C2)N(C)CC3 | inactive
NCCc1c[nH]c2ccc(C(N)=O)cc12 | inactive
CC(C)(C)c1cc(C=C(C#N)C#N)cc(C(C)(C)C)c1O | 4.14 µM (active)
NC(=O)COc1c(F)cc(SCCNS(=O)(=O)c2ccccc2)cc1F | inactive
CCNC(=O)[C@H]1O[C@@H](n2cnc3c(N)ncnc32)[C@H](O)[C@@H]1O | inactive
CC(=O)NBr | inactive
COc1ccc(OC)c(C(O)C(C)N)c1 (stereo not given) | inactive
CCCN(CCC)C1Cc2cc(OC)c(OC)cc2C1 | inactive
CCS(=O)(=O)Nc1cccc(C(=C2CCCCC2)c2cnc[nH]2)c1 | inactive
CCCN(CCC)[C@H]1CCc2c(F)ccc(O)c2C1 | inactive
N[C@@H](Cn1oc(=O)[nH]c1=O)C(=O)O | inactive
O=C1C=CC(=O)C=C1 | inactive
COc1ccc2c(c1)/C(=C/c1cnc[nH]1)C(=O)N2 | 6.56 µM (active)
